Records with an inconclusive call do not appear. Calls of active or inactive are those of the source. Calls follow the shape of the dose curve; as a rule, active = well fitted cell-killing curve with a large enough effect; inconclusive = small, poorly fitted or top-dose-only effect, or effect the other way; inactive = no such curve, though single readings can be large or run the other way.
test: Quantitative High-Throughput drug screen in 47 multiple myeloma cell lines against the NCATS MIPE library collection: INA6_PLB cell viability assay (AID 1918965; also: nearly all actives have a fitted effect of over 55% in size); conditions: INA6 myeloma viability, CellTiter-Glo ATP luminescence, 48 h; series mostly up to 45.8 µM
How it was run: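 CellTiter-Glo luminescence (ATP) after 48 h compound exposure, 37C/5% CO2; 500 cells/well; MIPE 4.0 approved/investigational drugs pinned in; DMSO = 100%, media only = 0% viability.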
Potency is read from the fitted curve at half-maximal effect.

SMILES	Potency
Cc1ccc(NC(=O)C2(c3ccc4c(c3)OC(F)(F)O4)CC2)nc1-c1cccc(C(=O)O)c1	29.6 nM (active)
COc1ccc(C(=O)CC2(O)C(=O)Nc3c(Cl)ccc(Cl)c32)cc1 (stereo not drawn)	2350 nM (active)
Cc1ccc(-c2ncn(-c3ccc(Nc4nccc(-c5cccc(N6CCOCC6)c5)n4)cc3)n2)cn1	66.2 nM (active)
CCCCOc1c(C(=O)c2c(F)cc(C)cc2F)cnc2n[nH]cc12	4180 nM (active)
CC(=O)c1c(C)c2cnc(Nc3ccc(N4CCNCC4)cn3)nc2n(C2CCCC2)c1=O	18700 nM (active)
CNC(=O)c1ccc(N2C(=S)N(c3cnc(C#N)c(C(F)(F)F)c3)C(=O)C23CCC3)cc1F	2090 nM (active)
O=c1[nH]nc(Sc2ncc([N+](=O)[O-])s2)n1-c1ccc2c(c1)OCCO2	1180 nM (active)
CN(C)CC=CC(=O)Nc1cc2c(Nc3ccc(F)c(Cl)c3)ncnc2cc1O[C@H]1CCOC1	2090 nM (active)
Cn1c2ccccc2c2c3c(c4c5ccccc5n(CCC#N)c4c21)CNC3=O	83.3 nM (active)
CC(NCc1ccc2c(c1)nc(NC(=O)c1ccc(-c3cn[nH]c3)s1)n2CC(C)(C)O)C(C)(C)C (stereo not drawn)	83.3 nM (active)
C#Cc1cccc(Nc2ncnc3cc(OC)c(OCCCCCCC(=O)NO)cc23)c1	16.6 nM (active)
CC1(O)CC(c2nc(-c3ccc4ccc(-c5ccccc5)nc4c3)c3c(N)nccn23)C1 (stereo not drawn)	6620 nM (active)
CC(=O)OCC(=O)[C@@]1(O)[C@H](C)C[C@H]2[C@@H]3C=C(C)C4=Cc5c(cnn5-c5ccccc5)C[C@]4(C)[C@@H]3[C@@H](O)C[C@@]21C	5260 nM (active)
CC(C)(C)c1cnc(CSc2cnc(NC(=O)C3CCNCC3)s2)o1	235 nM (active)
CCS(=O)(=O)c1cccc(-c2cc(C(=O)NC3CCN(C)CC3)c(C)c3[nH]c4ncc(C)cc4c23)c1	418 nM (active)
Cc1ccc(C(=O)Nc2cccc(C(F)(F)F)c2)cc1-c1ccc2nc(NCCN3CCOCC3)ncc2c1	3320 nM (active)
CNC(=O)c1ccccc1Nc1nc(Nc2ccc(N3CCOCC3)cc2OC)ncc1Cl	5260 nM (active)

SMILES	Potency
OCCCNc1cc(-c2ccnc(Nc3cccc(Cl)c3)n2)ccn1	26.4 nM (active)
CC(C)c1ccccc1Cc1cc(C(=O)Nc2ccc(S(=O)(=O)c3ccccc3C(C)(C)C)cc2)c(O)c(O)c1O	5260 nM (active)
Cn1cc(-c2[nH]c3cc(NC(=O)[C@H](N)C4CCCCC4)cc4c3c2C=NNC4=O)cn1	209 nM (active)
N#CCNC(=O)c1ccc(-c2ccnc(Nc3ccc(N4CCOCC4)cc3)n2)cc1	1320 nM (active)
CN1CC[C@@H](c2c(O)cc(O)c3c(=O)cc(-c4ccccc4Cl)oc23)[C@@H](O)C1	41.8 nM (active)
NC(=O)Nc1cc(-c2cccc(F)c2)sc1C(=O)N[C@H]1CCCNC1	59 nM (active)
CN(C)Cc1c(C(=O)NCCOc2ccc(C(=O)NO)cc2)oc2ccccc12	187 nM (active)
Cc1[nH]nc2ccc(-c3cncc(OC[C@@H](N)Cc4ccccc4)c3)cc12	935 nM (active)
COC(=O)[C@]12CCC(C)(C)C[C@@H]1[C@@H]1C(=O)C=C3[C@@]4(C)C=C(C#N)C(=O)C(C)(C)[C@@H]4CC[C@@]3(C)[C@]1(C)CC2	59 nM (active)
CC(C)C[C@H](NC(=O)CNC(=O)c1cc(Cl)ccc1Cl)B(O)O	37.2 nM (active)
O=C(CCCCCCNC(=O)c1cnc(N(c2ccccc2)c2ccccc2)nc1)NO	2640 nM (active)
CC=C1NC(=O)[C@H]2CSSCCC=C[C@H](CC(=O)N[C@H](C(C)C)C(=O)N2)OC(=O)[C@H](C(C)C)NC1=O	13.2 nM (active)
CC1=C(CO)C(=O)O[C@@H]([C@@H](C)[C@H]2CC[C@H]3[C@@H]4C[C@H]5O[C@]56[C@@H](O)C=CC(=O)[C@]6(C)[C@@H]4CC[C@]23C)C1	105 nM (active)
CC(=O)Nc1nc(C)c(-c2ccc(Cl)c(S(=O)(=O)NCCO)c2)s1	1050 nM (active)
O=C(Nc1cc(C(F)(F)F)cc(C(F)(F)F)c1)c1cc(Cl)ccc1O	1660 nM (active)
O=C(Nc1cn[nH]c1-c1nc2ccc(CN3CCOCC3)cc2[nH]1)NC1CC1	148 nM (active)
CNc1nccc(-c2cccnc2Oc2cc(C(=O)Nc3cccc(C(F)(F)F)c3)ccc2C)n1	4180 nM (active)

test: Quantitative High-Throughput drug screen in 47 multiple myeloma cell lines against the NCATS MIPE library collection: JJN3_DSMZ cell viability assay (AID 1918966; also: nearly all actives have a fitted effect of over 50% in size); conditions: JJN3 myeloma cells viability, CellTiter-Glo ATP, 48 h; series mostly up to 45.8 µM
How it was run: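 We plated 500 myeloma cells per well, pinned in MIPE 4.0 compounds, and incubated for 48 hours at 37C. ATP was then quantified with CellTiter-Glo, with DMSO and media-only wells defining 100% and 0%.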

SMILES	Potency
Cc1ccc(NC(=O)C2(c3ccc4c(c3)OC(F)(F)O4)CC2)nc1-c1cccc(C(=O)O)c1	148 nM (active)
COc1ccc(C(=O)CC2(O)C(=O)Nc3c(Cl)ccc(Cl)c32)cc1 (stereo not drawn)	6620 nM (active)
Cc1ccc(-c2ncn(-c3ccc(Nc4nccc(-c5cccc(N6CCOCC6)c5)n4)cc3)n2)cn1	235 nM (active)
CCCCOc1c(C(=O)c2c(F)cc(C)cc2F)cnc2n[nH]cc12	2350 nM (active)
CC(=O)c1c(C)c2cnc(Nc3ccc(N4CCNCC4)cn3)nc2n(C2CCCC2)c1=O	23500 nM (active)
CNC(=O)c1ccc(N2C(=S)N(c3cnc(C#N)c(C(F)(F)F)c3)C(=O)C23CCC3)cc1F	3320 nM (active)
O=c1[nH]nc(Sc2ncc([N+](=O)[O-])s2)n1-c1ccc2c(c1)OCCO2	2090 nM (active)
CN(C)CC=CC(=O)Nc1cc2c(Nc3ccc(F)c(Cl)c3)ncnc2cc1O[C@H]1CCOC1	4690 nM (active)
Cn1c2ccccc2c2c3c(c4c5ccccc5n(CCC#N)c4c21)CNC3=O	3320 nM (active)
CC(NCc1ccc2c(c1)nc(NC(=O)c1ccc(-c3cn[nH]c3)s1)n2CC(C)(C)O)C(C)(C)C (stereo not drawn)	264 nM (active)
C#Cc1cccc(Nc2ncnc3cc(OC)c(OCCCCCCC(=O)NO)cc23)c1	132 nM (active)
CC1(O)CC(c2nc(-c3ccc4ccc(-c5ccccc5)nc4c3)c3c(N)nccn23)C1 (stereo not drawn)	6620 nM (active)
CC(=O)OCC(=O)[C@@]1(O)[C@H](C)C[C@H]2[C@@H]3C=C(C)C4=Cc5c(cnn5-c5ccccc5)C[C@]4(C)[C@@H]3[C@@H](O)C[C@@]21C	9350 nM (active)
CC(C)(C)c1cnc(CSc2cnc(NC(=O)C3CCNCC3)s2)o1	83.3 nM (active)
CCS(=O)(=O)c1cccc(-c2cc(C(=O)NC3CCN(C)CC3)c(C)c3[nH]c4ncc(C)cc4c23)c1	1660 nM (active)
Cc1ccc(C(=O)Nc2cccc(C(F)(F)F)c2)cc1-c1ccc2nc(NCCN3CCOCC3)ncc2c1	16600 nM (active)
CNC(=O)c1ccccc1Nc1nc(Nc2ccc(N3CCOCC3)cc2OC)ncc1Cl	3720 nM (active)

SMILES	Potency
OCCCNc1cc(-c2ccnc(Nc3cccc(Cl)c3)n2)ccn1	93.5 nM (active)
CC(C)c1ccccc1Cc1cc(C(=O)Nc2ccc(S(=O)(=O)c3ccccc3C(C)(C)C)cc2)c(O)c(O)c1O	14800 nM (active)
Cn1cc(-c2[nH]c3cc(NC(=O)[C@H](N)C4CCCCC4)cc4c3c2C=NNC4=O)cn1	662 nM (active)
N#CCNC(=O)c1ccc(-c2ccnc(Nc3ccc(N4CCOCC4)cc3)n2)cc1	13200 nM (active)
CN1CC[C@@H](c2c(O)cc(O)c3c(=O)cc(-c4ccccc4Cl)oc23)[C@@H](O)C1	74.3 nM (active)
NC(=O)Nc1cc(-c2cccc(F)c2)sc1C(=O)N[C@H]1CCCNC1	1320 nM (active)
CN(C)Cc1c(C(=O)NCCOc2ccc(C(=O)NO)cc2)oc2ccccc12	833 nM (active)
Cc1[nH]nc2ccc(-c3cncc(OC[C@@H](N)Cc4ccccc4)c3)cc12	1180 nM (active)
COC(=O)[C@]12CCC(C)(C)C[C@@H]1[C@@H]1C(=O)C=C3[C@@]4(C)C=C(C#N)C(=O)C(C)(C)[C@@H]4CC[C@@]3(C)[C@]1(C)CC2	526 nM (active)
CC(C)C[C@H](NC(=O)CNC(=O)c1cc(Cl)ccc1Cl)B(O)O	105 nM (active)
O=C(CCCCCCNC(=O)c1cnc(N(c2ccccc2)c2ccccc2)nc1)NO	4180 nM (active)
CC=C1NC(=O)[C@H]2CSSCCC=C[C@H](CC(=O)N[C@H](C(C)C)C(=O)N2)OC(=O)[C@H](C(C)C)NC1=O	41.8 nM (active)
CC1=C(CO)C(=O)O[C@@H]([C@@H](C)[C@H]2CC[C@H]3[C@@H]4C[C@H]5O[C@]56[C@@H](O)C=CC(=O)[C@]6(C)[C@@H]4CC[C@]23C)C1	662 nM (active)
CC(=O)Nc1nc(C)c(-c2ccc(Cl)c(S(=O)(=O)NCCO)c2)s1	18700 nM (active)
O=C(Nc1cc(C(F)(F)F)cc(C(F)(F)F)c1)c1cc(Cl)ccc1O	1870 nM (active)
O=C(Nc1cn[nH]c1-c1nc2ccc(CN3CCOCC3)cc2[nH]1)NC1CC1	1870 nM (active)
CNc1nccc(-c2cccnc2Oc2cc(C(=O)Nc3cccc(C(F)(F)F)c3)ccc2C)n1	18700 nM (active)

Source: PubChem BioAssay (NCATS)
